SMILES strings stand for the structures.

The target of the test is Albumin (Bos taurus) (UniProt P02769). Kind of test: compounds binding labelled BSA control protein – biochemical, small-molecule microarray, Alexa647 label, 635/667 nm fluorescence, artefact control for SMM control protein annotation, profiling panel (AID 1118).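 Also: score merges 667 nm emission intensity and signal-to-noise per printed compound spot.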 The conditions noted are these: BSA-A647 binding, fluorescence 635 nm, higher = more signal.
Albumin (Bos taurus), sequence (P02769 whole entry, looked up): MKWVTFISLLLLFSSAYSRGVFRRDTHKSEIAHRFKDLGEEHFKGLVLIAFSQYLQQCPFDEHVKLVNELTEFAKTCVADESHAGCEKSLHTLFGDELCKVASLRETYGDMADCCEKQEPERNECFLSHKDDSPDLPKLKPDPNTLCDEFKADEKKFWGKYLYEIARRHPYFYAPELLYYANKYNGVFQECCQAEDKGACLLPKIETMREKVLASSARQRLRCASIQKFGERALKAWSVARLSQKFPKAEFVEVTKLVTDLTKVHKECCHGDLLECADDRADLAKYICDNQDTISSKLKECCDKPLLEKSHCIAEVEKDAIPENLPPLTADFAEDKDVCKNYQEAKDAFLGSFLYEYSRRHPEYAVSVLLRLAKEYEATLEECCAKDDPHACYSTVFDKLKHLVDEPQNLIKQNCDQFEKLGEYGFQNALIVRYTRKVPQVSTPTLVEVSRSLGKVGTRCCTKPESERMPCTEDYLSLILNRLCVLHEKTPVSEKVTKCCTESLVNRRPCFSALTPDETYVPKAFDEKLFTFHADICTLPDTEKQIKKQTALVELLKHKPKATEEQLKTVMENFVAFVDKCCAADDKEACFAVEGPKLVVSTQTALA
`CSCC[C@@H]1NC(=O)CC=C[C@@H](C)COC(=O)[C@H](C)COC1=O`: the composite z-score is -0.891.

With `CC1(C)O[C@H]2O[C@H]([C@H](O)CON=C3[C@H]4CCn5c(=O)n(-c6ccccc6)c(=O)n5[C@H]4[C@H](O)[C@@H]4O[C@H]34)[C@H](O)[C@H]2O1`, the composite z-score turned out to be 0.661. Turning to `COc1cccc([C@H]2Oc3ccc(OC)cc3C(=NO[C@@H](C)c3cc(-c4c(C)cc(C)cc4C)no3)[C@@H]2O)c1`, the composite z-score was -1.31. As for `CC(=O)OC[C@H]1O[C@H](C#CCCc2ccccc2)C=C[C@@H]1OC(C)=O`, the figure is 0.829. The figure for `CC(C)=CCCC(C)=CCON=C1C[C@@H](O)[C@@H](O)[C@@H]2[C@@H]3C(=O)N(C4CCCCC4)C(=O)[C@@H]3CC[C@H]12` is -0.207. As for `COC(=O)[C@H](C)NC(=O)CCC1CC(OC(=O)NCc2ccc3c(c2)OCO3)CC2(CCCC(COC(=O)NCCc3ccc(Cl)cc3)O2)O1` (stereo partly specified), the figure is 0.293; as for `COC(=O)[C@H](C)NC(=O)CCC1CC(OC(=O)NCCc2ccc(F)cc2)CC2(CCCC(COC(=O)NCC3CCCCC3)O2)O1` (stereo partly specified), 0.0505; as for `CCN1C(=O)[C@H]2[C@H]3[C@H](O)[C@H](O)CC(=NO[C@H](C)c4cn([C@H](CO)Cc5ccccc5)nn4)[C@@H]3CC[C@H]2C1=O`, 0.818. In turn, `CCN1C(C)=C(C(=O)OC)[C@@H](c2ccccc2)N2C(=O)[C@](O)(C(=O)OC)CC(C(C)=O)=C12` yielded a composite z-score of -0.428. For the compound `C=CC[C@@H]1C=C[C@H](ON=C(C)CCN2CCCCc3nc(C)c(C)cc32)[C@@H](CO)O1`, the composite z-score turned out to be 0.0868. For the compound `CC(C)=NOC(C)CN1CCCCc2nc(C)c(C)cc21` (stereo unspecified), the composite z-score amounted to 0.673. The figure for `CCOC(=O)[C@H](Cc1ccccc1)NC(=O)CCC1CC(OC(=O)NCCc2ccc(F)cc2)CC2(CCCC(COC(=O)NCCOc3ccccc3)O2)O1` (stereo partly specified) is 0.595; for `Cc1ccc(S(=O)(=O)N[C@@H]2COC(=O)CC=C[C@@H](C)[C@H](NS(=O)(=O)c3ccc(C)cc3)COC(=O)[C@H](C)NC(=O)CC=C[C@H]2C)cc1` it is -0.953. As for `CCOC(=O)CCN1C(=O)[C@H]2[C@H]3[C@H](O)[C@H](O)CC(=NOCC(C)C)[C@@H]3CC[C@H]2C1=O`, the figure is -0.0235; as for `CC(=O)OC[C@H]1O[C@H](CCON=C(C)CCN2CCCc3nc(C)c(C)cc32)C=C[C@@H]1OC(C)=O`, 0.159; as for `Cc1cc2c(nc1C)CCCCN2CC(O)CN1CCCc2nc(-c3ccc(Br)cc3)ccc21` (stereo unspecified), 0.466. Compound `CC(C)(C)N1C(=O)[C@H]2[C@@H]3C(=CC[C@H]2C1=O)C(=O)[C@H]1O[C@H]1[C@H]3O` returned a composite z-score of 0.0159. The figure for `CC(CCN1CCCc2nc(C)c(C)cc21)=NOC[C@@H](C)[C@H](OCc1ccccc1)C(C)C` is -0.453. The figure for `CON=C(C)CCC(=O)OC[C@H]1O[C@H](C#Cc2ccccc2)C=C[C@@H]1Oc1ccc(C)cc1` is 0.468. The figure for `C[C@@H]1CC[C@@H](C(=O)O)N[C@H]1c1cccc(N2CCOCC2)c1` is 0.262. `O=C1C2=CC[C@H]3C(=O)N(C4CCCCC4)C(=O)[C@H]3[C@H]2[C@H](O)[C@@H]2O[C@H]12` had a composite z-score of 0.964. Take `CCOC(=O)[C@H](Cc1ccccc1)NC(=O)CCC1CC(OC(=O)NCCc2ccc(F)cc2)CC2(CCCC(COC(=O)NCc3cccc(C(F)(F)F)c3)O2)O1` (stereo partly specified): the composite z-score was 0.825.

Compound `O=C1[C@H]2[C@H]3[C@H](O)[C@H](O)CC(=NO[C@@H]4O[C@H](CO)[C@@H](O)[C@H](O)[C@H]4O)[C@H]3CC[C@H]2C(=O)N1C[C@@H]1CCCO1` showed a composite z-score of -0.011.

The compound `CC(CCC(=O)OC[C@H]1O[C@H](C#Cc2ccccc2)C=C[C@@H]1Oc1ccc(C)cc1)=NOC[C@@H](C)[C@H](OCc1ccccc1)C(C)C` yielded a composite z-score of -0.607. The figure for `C[C@@H]1CC[C@H]2C(=O)OC(Cc3ccccc3)CN2[C@H]1c1ccc(Br)cc1` (stereo partly specified) is 0.525. The figure for `COC(=O)CC=C[C@@H](C)[C@@H](C=NOC[C@@H](O)COCc1ccco1)OC` is -0.15. For `CCc1cc2c(nc1CC)CCN(CCC(C)=NOC[C@@H](C)[C@H](OCc1ccccc1)C(C)C)C2`, the composite z-score turned out to be 0.742. In turn, `O=C1C2=CC[C@H]3C(=O)N(C[C@@H]4CCCO4)C(=O)[C@H]3[C@H]2[C@H](O)[C@@H]2O[C@H]12` yielded a composite z-score of 0.335. As for `CCOC(=O)CCN1C(=O)[C@H]2[C@H]3[C@H](O)[C@H](O)CC(=NNC(=O)OCC)[C@H]3CC[C@H]2C1=O`, the figure is -0.898; as for `COc1ccc2c(c1)O[C@@H](c1cccc(C(F)(F)F)c1)[C@H](O)C2=O`, 0.442; as for `COC(=O)CC=C[C@@H](C)[C@@H](C=NOC(C)CN1CCCCc2nc(C)c(C)cc21)NS(=O)(=O)c1ccc(C)cc1` (stereo partly specified), -0.636. As for `CCOC(=O)[C@H](Cc1ccccc1)NC(=O)CCC1CC(OC(=O)NCc2cccc3ccccc23)CC2(CCCC(COC(=O)NCCc3ccccc3OC)O2)O1` (stereo partly specified), the figure is 0.49; as for `O=C1C=C[C@@H](O)[C@@H]2[C@@H]3C(=O)N(c4cccc(Oc5ccccc5)c4)C(=O)[C@@H]3CC[C@@H]12`, 0.0329; as for `O=C1C=C[C@@H](O)[C@@H]2[C@@H]3C(=O)N(Cc4ccccc4)C(=O)[C@@H]3CC[C@@H]12`, 0.22. The compound `COC(=O)[C@H](C)NC(=O)CCC1CC(OC(=O)NCc2ccc3c(c2)OCO3)CC2(CCCC(COC(=O)NCc3ccccc3)O2)O1` (stereo partly specified) came in with a composite z-score of -0.372. The figure for `COc1ccc(COC(=O)NN=C2C[C@@H](O)[C@@H](O)[C@@H]3[C@@H]4C(=O)N(C(C)(C)C)C(=O)[C@@H]4CC[C@@H]23)cc1` is 0.584.
